# Test results: PubChem BioAssay (NCATS)
# Results filed as inconclusive are left out. A call without a number means that no potency is given here. The source made the active and inactive calls. Unless noted, the call rests on the fitted dose curve; in most records, active means well fitted curve in the direction sought with a large enough effect; inconclusive means small, poorly fitted or top-dose-only effect, or another doubt; inactive means no such curve, though single readings can be large; an effect the other way counts as inactive or inconclusive.
# Key:
# [1] = Confirmation and Secondary Assay for Modulators of Hemoglobin Beta Chain Splicing at IVS2 654 locus (AID 910);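 further: HeLa cells stably carrying EGFP split by mutant beta-globin IVS2-654 intron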
# Procedure, shortened: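 HeLa cells stably expressing EGFP interrupted by β-globin IVS2-654 intron, seeded overnight in Opti-MEM/2% FCS, then treated 2 days at 37 °C. Restored splicing read as total peak GFP intensity per well by laser scanning cytometry (488 nm excitation, 500–520 nm emission); 500 nM antisense PNA as control.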
# [2] = qHTS Assay for Identification of Small Molecule Agonists for Thrombopoietin (TPO) Signaling Pathway (AID 917)
# Procedure, shortened: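 Murine Ba/F3 cells expressing human TPO receptor and GPIIb-promoter luciferase, IL-3-starved overnight, given compound plus TPO at 26 pM (EC50). After 24 h at 37 C, 5% CO2, luminescence read.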
# [3] = Confirmation and Secondary Assay for Modulators of Hemoglobin Beta Chain Splicing at IVS2 705 locus (AID 930);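 further: HeLa cells stably expressing the EGFP-705 splicing reporter; GFP fluorescence per well restored by corrected splicing of the IVS2-705 intron in EGFP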
# Procedure, shortened: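 Per-well GFP, captured at 1 x 8 µm resolution with 488 nm excitation, served as the read-out for HeLa EGFP-705 cells incubated 2 days with test compound versus DMSO.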
# [4] = biological target: Muscarinic acetylcholine receptor M1 (Rattus norvegicus) (UniProt P08482); experiment: qHTS Assay for Antagonists of Acetylcholine Muscarinic M1 Receptor: Kinetic Measurement of Intracellular Calcium Response (AID 943); further: potency means the concentration at half of the fitted maximal effect; nearly all actives have a fitted effect of over 75% in size
# Chain of Muscarinic acetylcholine receptor M1 (Rattus norvegicus) (P08482 whole entry, looked up): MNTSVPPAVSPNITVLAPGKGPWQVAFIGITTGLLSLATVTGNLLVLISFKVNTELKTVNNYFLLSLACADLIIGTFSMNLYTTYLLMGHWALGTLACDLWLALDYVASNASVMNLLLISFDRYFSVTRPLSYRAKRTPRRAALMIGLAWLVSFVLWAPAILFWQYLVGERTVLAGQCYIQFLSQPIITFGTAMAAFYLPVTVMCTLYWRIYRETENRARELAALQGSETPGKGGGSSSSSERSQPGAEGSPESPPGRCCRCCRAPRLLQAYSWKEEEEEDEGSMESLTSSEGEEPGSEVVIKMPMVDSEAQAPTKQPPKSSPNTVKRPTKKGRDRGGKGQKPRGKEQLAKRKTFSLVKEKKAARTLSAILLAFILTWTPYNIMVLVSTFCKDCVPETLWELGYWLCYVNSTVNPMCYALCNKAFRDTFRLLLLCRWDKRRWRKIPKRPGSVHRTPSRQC
# Procedure, shortened: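 Intracellular calcium flux, recorded with Fluo-4 in a kinetic plate reader, served as signal; the response to carbachol at EC80 (100 nM final) was taken as maximal over minimal fluorescence after a 10 min compound pre-incubation in rat M1-CHO cells.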
# [5] = biological target: Muscarinic acetylcholine receptor M1 (Rattus norvegicus) (UniProt P08482); experiment: qHTS Assay for Antagonists of Acetylcholine Muscarinic M1 Receptor: Measurement of IP-One Response (AID 944); further: nearly all actives have a fitted effect of over 75% in size
# Procedure, shortened: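 Steps: plate transfected CHO-M1 cells overnight; add test compound, 10 min; add carbachol (200 nM, EC80) in stimulation buffer with LiCl; incubate 30 min; add labelled IP1 tracer and anti-IP1 antibody in lysis buffer; read HTRF after 10 min.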
# [6] = biological target: Pyruvate kinase (Leishmania mexicana) (UniProt Q27686); experiment: qHTS Validation Assay for Inhibitors of Leishmania Mexicana Pyruvate Kinase (AID 945)
# Chain of Pyruvate kinase (Leishmania mexicana) (Q27686 2-499 E452W): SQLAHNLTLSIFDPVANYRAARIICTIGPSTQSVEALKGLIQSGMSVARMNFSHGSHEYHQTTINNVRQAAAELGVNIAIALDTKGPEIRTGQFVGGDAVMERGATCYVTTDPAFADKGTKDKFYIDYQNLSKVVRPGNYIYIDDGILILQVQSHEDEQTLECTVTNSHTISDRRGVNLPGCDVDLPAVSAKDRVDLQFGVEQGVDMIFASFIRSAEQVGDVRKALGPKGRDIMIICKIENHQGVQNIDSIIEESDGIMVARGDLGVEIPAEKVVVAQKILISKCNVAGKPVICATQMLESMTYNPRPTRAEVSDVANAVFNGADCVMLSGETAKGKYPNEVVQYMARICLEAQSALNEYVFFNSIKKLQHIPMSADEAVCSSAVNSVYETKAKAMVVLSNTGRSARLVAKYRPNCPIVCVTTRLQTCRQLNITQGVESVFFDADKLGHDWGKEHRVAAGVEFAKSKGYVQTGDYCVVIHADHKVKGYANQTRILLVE
# Procedure, shortened: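 An endpoint luciferase assay: 0.2 nM LmPYK E451W turns over 0.5 mM PEP with 0.1 mM ADP for 1 h at room temperature, pH 7.2, before PKLight addition. Values are normalized to DMSO-only wells.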
# [7] = biological target: Pyruvate kinase PKM (Homo sapiens) (UniProt P14618); experiment: qHTS Assay for Activators of Human Muscle Pyruvate Kinase (AID 954; active means well fitted curve in the direction sought with a large enough effect, not every such curve was filed as active)
# Chain of Pyruvate kinase PKM (Homo sapiens) (P14618 whole entry, looked up): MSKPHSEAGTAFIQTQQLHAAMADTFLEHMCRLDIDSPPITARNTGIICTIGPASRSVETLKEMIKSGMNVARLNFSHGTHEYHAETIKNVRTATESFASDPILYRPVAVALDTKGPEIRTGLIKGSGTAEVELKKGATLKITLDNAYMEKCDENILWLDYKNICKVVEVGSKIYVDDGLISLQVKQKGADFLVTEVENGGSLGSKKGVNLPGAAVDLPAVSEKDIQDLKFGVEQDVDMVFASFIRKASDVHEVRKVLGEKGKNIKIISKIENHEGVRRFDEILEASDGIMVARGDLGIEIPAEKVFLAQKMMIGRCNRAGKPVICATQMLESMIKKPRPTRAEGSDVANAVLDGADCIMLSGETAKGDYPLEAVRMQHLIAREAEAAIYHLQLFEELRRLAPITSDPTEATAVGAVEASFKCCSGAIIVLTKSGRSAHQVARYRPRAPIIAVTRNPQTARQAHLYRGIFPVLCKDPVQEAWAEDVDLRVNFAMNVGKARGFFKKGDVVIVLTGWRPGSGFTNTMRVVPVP
# Procedure, shortened: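 Enzyme was run at intermediate activity so both inhibitors and activators could be detected. ATP formed from ADP and PEP by 0.1 nM human PKM2 during a 1 h room-temperature incubation was quantified by coupled luciferase luminescence.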
# [8] = biological target: Alpha-galactosidase A (Homo sapiens) (UniProt P06280); experiment: Counterscreen for Glucocerebrosidase Inhibitors: qHTS Assay for Human alpha-Galactosidase at pH 4.5 (AID 992)
# Chain of Alpha-galactosidase A (Homo sapiens) (P06280 whole entry, looked up): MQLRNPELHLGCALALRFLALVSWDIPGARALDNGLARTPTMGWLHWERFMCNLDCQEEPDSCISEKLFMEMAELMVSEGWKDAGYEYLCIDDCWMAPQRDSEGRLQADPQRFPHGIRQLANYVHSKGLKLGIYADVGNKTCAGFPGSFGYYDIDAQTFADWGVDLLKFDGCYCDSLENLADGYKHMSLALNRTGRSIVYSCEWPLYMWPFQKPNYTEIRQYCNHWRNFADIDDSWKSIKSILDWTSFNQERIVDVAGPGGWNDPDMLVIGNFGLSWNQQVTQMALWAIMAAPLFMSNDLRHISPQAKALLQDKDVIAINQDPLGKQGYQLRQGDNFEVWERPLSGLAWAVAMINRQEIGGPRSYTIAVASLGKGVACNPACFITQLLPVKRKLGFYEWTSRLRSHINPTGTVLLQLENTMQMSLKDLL
# Procedure, shortened: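 Read-out is 4-methylumbelliferone fluorescence (365 nm excitation, 440 nm emission) after a pH 10 NaOH/glycine stop. Reactions held 2 nM enzyme and 80 uM substrate at pH 4.5 for 20 min at room temperature.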
# [9] = biological target: alpha-glucosidase (Oryza sativa, rice) (UniProt Q653V4); experiment: Counterscreen for Glucocerebrosidase Inhibitors: qHTS Assay for Rice alpha-Glucosidase at pH 5.0 (AID 997)
# Procedure, shortened: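 Rice alpha-glucosidase (4 nM final) with 400 uM 4-methylumbelliferyl-alpha-D-glucopyranoside in citrate buffer pH 5.0, 20 min at room temperature, stopped at pH 10; fluorescence 365/440 nm, compounds 0.7 nM–77 uM, AC50 from Hill fits.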
# [10] = S16 Schwann cell PMP22 intronic element beta-lactamase assay (AID 624044; calls by dose curve; further: nearly all actives have a fitted effect of over 15% in size)
# Procedure, shortened: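 Rat S16 Schwann cells with beta-Lac driven by a PMP22 intronic element, compound-treated 24 h at 37 °C. LiveBLAzer FRET B/G read: 460 nm normalized to potassium clavulanate vs DMSO; 535 nm FRET as viability; concentration-effect curves classified.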
# ATS95 = experiment: qHTS profiling for inhibitors of Plasmodium falciparum proliferation (AID 504749); further: nearly all actives have a fitted effect of over 60% in size; further: potency means the concentration at half of the fitted maximal effect; details: P. falciparum in erythrocytes, SYBR Green DNA, 72 h; series mostly up to 28.7 µM
# Procedure, shortened: (§1)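 Readout was DNA-dye fluorescence from lysed cultures, ex 485/em 535 nm. Parasitized red cells had grown 72 h with compound; data scaled between 0.29 uM artemisinin and DMSO wells and corrected using vehicle-only plates.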
# CP237 = experiment: as above; details: P. falciparum in erythrocytes, SYBR Green DNA, 72 h; series mostly up to 28.7 µM
# Procedure, shortened: as §1
# Dd2 = experiment: as above; details: P. falciparum in erythrocytes, SYBR Green DNA, 72 h; series mostly up to 28.7 µM
# Procedure, shortened: as §1
# FAB9 = experiment: as above; details: P. falciparum in erythrocytes, SYBR Green DNA, 72 h; series mostly up to 28.7 µM
# Procedure, shortened: as §1
# ICS = experiment: as above; details: P. falciparum in erythrocytes, SYBR Green DNA, 72 h; series mostly up to 28.7 µM
# Procedure, shortened: as §1
# P93_24 = experiment: as above; details: P. falciparum in erythrocytes, SYBR Green DNA, 72 h; series mostly up to 28.7 µM
# Procedure, shortened: as §1
# SC27B = experiment: as above; details: P. falciparum in erythrocytes, SYBR Green DNA, 72 h; series mostly up to 28.7 µM
# Procedure, shortened: as §1
# TAB165 = experiment: as above; details: P. falciparum in erythrocytes, SYBR Green DNA, 72 h; series mostly up to 28.7 µM
# Procedure, shortened: as §1
# [11] = Confirmatory qHTS for small molecule stabilizers of the endoplasmic reticulum resident proteome: Secreted ER Calcium Modulated Protein (SERCaMP) assay (AID 1508628);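 further: SH-SY5Y cells given compound 16 h then thapsigargin 100 nM for 4 h; nearly all actives have a fitted effect of over 40% in size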
# Procedure, shortened: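 We seeded SH-SY5Y-GLuc-SERCaMP cells, added compounds (three concentrations in the primary run, eleven up to 76.6 uM in confirmation), incubated 16 h, depleted ER calcium with thapsigargin, and read luciferase 4 h later.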
# [12] = Cell Viability qHTS for small molecule stabilizers of the endoplasmic reticulum resident proteome (AID 1508629); details: cell viability counter-screen, 100 nM thapsigargin for final 4 h;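 further: potency means the concentration at half of the fitted maximal effect; compound exposure about 46 h in total before the viability read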
SMILES,outcome [1],Potency [2],outcome [3],Potency [4],Potency [5],Potency [6],outcome [7],outcome [8],outcome [9],Potency [10],Potency (ATS95),Potency (CP237),Potency (Dd2),Potency (FAB9),Potency (ICS),Potency (P93_24),Potency (SC27B),Potency (TAB165),Potency [11],Potency [12]
CN1CCN(CCC=C2c3ccccc3Sc3ccc(S(=O)(=O)N(C)C)cc32)CC1,inactive,inactive,inactive,14.1 µM (active),inactive,inactive,inactive,inactive,inactive,inactive,11.2 µM (active),11.2 µM (active),12.6 µM (active),inactive,7.94 µM (active),12.6 µM (active),11.2 µM (active),8.91 µM (active),–,–
CS(=O)(=O)CCNCc1nc(-c2ccc3ncnc(Nc4ccc(OCc5cccc(F)c5)c(Cl)c4)c3c2)cs1,–,–,–,–,–,–,–,–,–,–,–,–,–,–,–,–,–,–,inactive,15.8 µM (active)
